The list is not random: actives were taken first. Their share in the collection is about 21%.
Cycloheximide cs: Cycloheximide Counterscreen for Small Molecule Inhibitors of Shiga Toxin; cell reporter, cycloheximide protein synthesis inhibition counterscreen; max response, %; actives 12% (n = 300,000); AID 2314, 2010; in the data active = max response mostly above about 13%, no sharp cut-off; inactive = mostly below about 14%; note: read at 38.3 µM for the half of the compounds with a filed dose
Pf growth 96h: Primary qHTS for delayed death inhibitors of the malarial parasite plastid, 96 hour incubation | Potency, µM (series often up to 28.7 µM), most hits filed as inhibitors | P. falciparum luciferase reporter growth, 96 h | actives 6.9% (n = 320,000)
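Plates of compound plus infected erythrocytes (2% hematocrit, 0.05% parasitemia final) incubate 96 hours, 37 C, 5% CO2. Detection reagent added; reduced luminescence from the parasites' luciferase reporter flags inhibition.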
Shiga toxin inh: A qHTS for Small Molecule Inhibitors of Shiga Toxin; Vero cells, Shiga toxin protein synthesis inhibition reporter; inhibition, % at 38.7 µM; actives 9.2% (n = 290,000); in the data active = inhibition mostly above about 28%, no sharp cut-off; inactive = mostly below about 43%
SARS PLP yeast: qHTS of Yeast-based Assay for SARS-CoV PLP | S. cerevisiae expressing SARS-CoV PLpro, growth rescue | Potency, µM (top dose mostly 32.9 µM), most hits filed as activators | actives 0.19% (n = 330,000) | AID 485353, 2010; calls by dose curve; note: nearly all actives have a fitted effect of over 55% in size
NS1 inh: qHTS Assay for Inhibitors of Influenza NS1 Protein Function. AID 2326, 2010. Potency, µM (doses to about 46.1 µM). actives 0.4% (n = 270,000); calls by dose curve; note: actives are rising curves; nearly all actives have a fitted effect of over 50% in size
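OD600 was taken as the measure of yeast growth restored by compound in an NS1-expressing S. cerevisiae strain. Cells had been washed out of glucose medium and diluted 1:100 into galactose -URA medium, pH 6.0.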
Pf growth 48h: Primary qHTS for delayed death inhibitors of the malarial parasite plastid, 48 hour incubation; P. falciparum luciferase growth in erythrocytes, 48 h; Potency, µM (highest dose often 28.7 µM), actives largely listed as inhibitors; actives 5.9% (n = 310,000); AID 504832, 2011
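Read-out is firefly luciferase luminescence from an integrated reporter in P. falciparum, so falling signal marks reduced parasite growth. Infected erythrocytes were at 2% hematocrit and 0.1% parasitemia (final) in Albumax-supplemented RPMI 1640.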
Each line names hits and unclear results; the compound was inactive in the other large screens. Unless noted, calls come from the whole dose curve; as a rule, active = well fitted inhibition curve with a large enough effect; inconclusive = small, poorly fitted or top-dose-only effect, or another doubt; inactive = no such curve, though single readings can be large or run the other way.

CCOC(=O)C1(CCc2ccccc2)CCN(C(=O)Cc2nonc2C)CC1	Cycloheximide cs 13.5, Pf growth 96h inconclusive, Shiga toxin inh 62.6
O=C(/C=C/Nc1ccccc1F)c1ccc(Br)cc1	Cycloheximide cs 60.8, Shiga toxin inh 87.3
Cc1ccc(-c2nc3cc(NS(=O)(=O)c4ccc(C)cc4)ccc3o2)cc1	Pf growth 96h inconclusive (no result: Pf growth 48h)
CCOc1ccc(/C(O)=C2/C(=O)C(=O)N(CCN(CC)CC)C2c2ccco2)cc1 (stereo not given)	Pf growth 96h inconclusive
CCOCC(=O)N1CCN(c2ccc(F)cc2)CC1	none
C=C1C(=O)O[C@@H]2C[C@@H](C)[C@H]3C=CC(=O)[C@]3(O)C[C@@H]12	Cycloheximide cs 14, Pf growth 96h inconclusive, Pf growth 48h inconclusive
CC1CCN(C(=O)Cn2nnc(-c3ccc(C(C)C)cc3)n2)CC1	Pf growth 96h inconclusive
NC(=O)C1CC(=O)N(c2ccc(OCc3c(F)cccc3Cl)cc2)C1 (stereo not given)	none
Cc1ccc(N=C2CCCCCN2C)c(C#N)c1	Pf growth 96h inconclusive
COc1ccc(/C=C/C(=O)Nc2ccccc2C(F)(F)F)cc1OC	none
COC(=O)CN1C(=O)C(C)(C)Oc2ccc(C(=O)NC3CCCC3)cc21	none
COc1cccc(S(=O)(=O)NCc2ccc(C(=O)N3CCN(c4ccccc4)CC3)cc2)c1	Pf growth 96h inconclusive
CCCNC(=O)C1CCN(c2ccc(S(=O)(=O)N3CCOCC3)cc2Cl)CC1	Pf growth 96h inconclusive, Pf growth 48h 13µM
CCOC(=O)c1nnc(-c2ccccc2)nc1Sc1ccccc1Cl	Pf growth 96h inconclusive (no result: Pf growth 48h)
COc1ccc2c(c1)-c1nc(/N=C/c3ccc(O)cc3)sc1CC2	Pf growth 96h 4.1µM
CCCC(C(=O)NCCC(C)C)N(Cc1ccccc1)C(=O)c1snc(C(N)=O)c1N (stereo not given)	Pf growth 48h inconclusive
C/C=C/c1ccc(OCC(=O)Nc2cc(Cl)ccc2-n2cncn2)c(OC)c1	Pf growth 96h 12µM, Pf growth 48h inconclusive (no result: Cycloheximide cs, Shiga toxin inh, NS1 inh)
O=S(=O)(NCC(c1ccco1)N1CCc2ccccc2C1)c1ccc(F)cc1 (stereo not given)	none (no result: Cycloheximide cs, Shiga toxin inh, NS1 inh)
Cc1ccc2oc(C(=O)N(C)Cc3cnccn3)c(C)c2c1	Cycloheximide cs 35, Pf growth 96h inconclusive, Shiga toxin inh 120, Pf growth 48h 2.9µM
C=C(C)CSc1nc2nc(C)cc(C)n2n1	none
Cc1ccc2cc(CCNC(=O)c3cccs3)c(=O)[nH]c2c1C	Cycloheximide cs 45, Shiga toxin inh 47
COc1ccc(C2CC(c3c(-c4ccccc4)c4cc(Cl)ccc4[nH]c3=O)=NN2S(C)(=O)=O)cc1OC (stereo not given)	Pf growth 96h inconclusive, Pf growth 48h 10µM
Cc1ccc(/C=N/NC(=O)c2ccncc2)o1	none
CCN(CC)C(=O)CC(c1cc(OC)c(OC)c(OC)c1)c1c(OC)cc(OC)c2c(-c3ccccc3)cc(=O)oc12 (stereo not given)	Pf growth 96h 4.1µM, Pf growth 48h 4.7µM
COc1ccc(Cl)cc1NC(=O)c1cccc(-n2cnnn2)c1	none (no result: Cycloheximide cs, Shiga toxin inh, NS1 inh)
C/C(CC(=O)Nc1ccccc1Br)=N\NC(=O)C(=O)N1CCCC1	Pf growth 96h 10µM
Nc1ncnc2c1ncn2[C@@H]1O[C@H](CNC(=O)[C@@H](N)COCc2ccccc2)[C@@H](O)[C@H]1O	none (no result: Cycloheximide cs, Pf growth 96h, Shiga toxin inh, NS1 inh, Pf growth 48h)
COc1ccc(C(=O)CSc2nnc(C3CCCCC3)n2N)c(OC)c1	Pf growth 96h 9.3µM
CC(Sc1nncs1)C(=O)Nc1ccc(S(=O)(=O)Nc2ncccn2)cc1 (stereo not given)	none (no result: Cycloheximide cs, Pf growth 96h, Shiga toxin inh, NS1 inh, Pf growth 48h)
Cc1cc(Br)ccc1NC(=O)CNC(=O)CN(C)Cc1nc2ccccc2c(=O)[nH]1	none
C/C(=N\NC(=O)c1ccc(N/N=C(\C)c2ccncc2)cc1)c1ccncc1	Pf growth 96h inconclusive (no result: NS1 inh)
O=C(COC(=O)C1(c2ccccc2)CC1)N1CCN(c2ccc(F)cc2)CC1	Pf growth 96h 10.4µM
Cc1ccc(S(=O)(=O)NC(CCC(N)=O)C(=O)NCc2ccc3c(c2)OCO3)c(C)c1 (stereo not given)	none (no result: Cycloheximide cs, Shiga toxin inh, NS1 inh)
C/C(=N\NC(=O)c1c(Br)c(C)nn1C)c1cccc(NC(=O)c2ccccc2C)c1	none
CC(C)n1cc(C(=O)N2CCCC(N3CCN(c4cccc(Cl)c4)CC3)C2)cn1 (stereo not given)	Pf growth 96h inconclusive
O=C(N/N=C/c1cc(Cl)ccc1O)c1ccccc1Br	Cycloheximide cs 40, Pf growth 96h inconclusive, Shiga toxin inh 27, Pf growth 48h 3.7µM (no result: NS1 inh)
Cc1ccc(C(=O)NCc2ccc(N3CCN(C(=O)OC(C)(C)C)CC3)cc2)cc1	none
COCCN(C(=O)CCc1nnc(CCc2c[nH]c3ccccc23)o1)C(C)C	Pf growth 48h inconclusive
